Reference: PubChem BioAssay (NCI)
This is part of a sample that, as a whole, favours compounds with a hit. Of some 83,000 tested, about 20% had one in any assay.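 Growth was measured after 48 h exposure to one concentration of compound in 96-well plates. Values under 10 count as active.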 Values without a mark were called inactive. Activity calls are given as the source filed them.

Legend:
Test in all cases: NCI-60 one-dose screen, 48 h (100 = growth as untreated, 0 = no growth, -100 = all killed)
NCI-H23 lung = conditions: 10 µM unless noted
NCI-H226 lung = conditions: 10 µM unless noted
DU-145 prostate = conditions: 10 µM unless noted
MDA-MB-231 breast = conditions: 10 µM unless noted
SF-268 CNS = conditions: 10 µM unless noted
M14 melanoma = conditions: 10 µM unless noted
HCT-15 colon = conditions: 10 µM
SNB-75 CNS = conditions: 10 µM unless noted
U251 CNS = conditions: 10 µM unless noted
PC-3 prostate = conditions: 10 µM unless noted
UACC-62 melanoma = conditions: 10 µM unless noted
OVCAR-8 ovarian = conditions: 10 µM unless noted
OVCAR-5 ovarian = conditions: 10 µM unless noted
SK-OV-3 ovarian = conditions: 10 µM unless noted
OVCAR-3 ovarian = conditions: 10 µM unless noted
NCI/ADR-RES ovarian = conditions: 10 µM unless noted
MDA-MB-435 melanoma = conditions: 10 µM unless noted
MCF7 breast = conditions: 10 µM unless noted
HCT-116 colon = conditions: 10 µM unless noted
KM12 colon = conditions: 10 µM unless noted

Row | Structure (SMILES) | growth (NCI-H23 lung) | growth (NCI-H226 lung) | growth (DU-145 prostate) | growth (MDA-MB-231 breast) | growth (SF-268 CNS) | growth (M14 melanoma) | growth (HCT-15 colon) | growth (SNB-75 CNS) | growth (U251 CNS) | growth (PC-3 prostate) | growth (UACC-62 melanoma) | growth (OVCAR-8 ovarian) | growth (OVCAR-5 ovarian) | growth (SK-OV-3 ovarian) | growth (OVCAR-3 ovarian) | growth (NCI/ADR-RES ovarian) | growth (MDA-MB-435 melanoma) | growth (MCF7 breast) | growth (HCT-116 colon) | growth (KM12 colon)
1 | C=CCc1ccc(OC(=O)Cc2ccccc2)c(OC)c1 | 93.8% | 95% | 111% | 106% | 107% | 106% | 103% | 76.3% | 99.3% | 100% | 114% | 109% | 110% | 94.2% | 110% | 105% | 107% | 96% | 105% | 110%
2 | CC1(C)N=C(N)N=C(N)N1c1ccc(CCCCc2ccc(S(=O)(=O)F)cc2)c(Cl)c1 | 29.8% | 31.8% | 30.6% | 34.3% | 25.6% | 24.3% | 29.5% | 63.2% | 9.69% (active) | 7.48% (active) | 18.3% | 16.5% | 40.3% | 42% | 35.3% | 103% | 15.7% | -0.0775% (active) | 12.8% | 22.4%
3 | CC(=O)C1CCC2C3CC=C4CC(OC(=O)Cc5ccc(N(CCCl)CCCl)cc5)CCC4(C)C3CCC12C (stereo not drawn) | 96.6% | 94.6% | 86% | 112% | 93.7% | 97.4% | 99.5% | 93.7% | 106% | 86.2% | 91.4% | 103% | 107% | 112% | 99.6% | 96.2% | 111% | 106% | 93.7% | 106%
4 | CC12CCC(=O)C=C1CCC1C2CCC2(C)C(C(=O)COC(=O)Cc3ccc(N(CCCl)CCCl)cc3)CCC12 (stereo not drawn) | 94% | 72.5% | 109% | 108% | 77.9% | 104% | 86.2% | 83.3% | 75.5% | 36.1% | 66.3% | 79.1% | 119% | 90% | 107% | 91.8% | 96.1% | 70.5% | 82.4% | 101%
5 | NC(=O)NC(=O)CI | 95.5% | 95.1% | 101% | 94.9% | 101% | 88.7% | 85.7% | 106% | 94.7% | 98.5% | 86.7% | 101% | 114% | 111% | 102% | 99.4% | 98.2% | 94.3% | 36.8% | 107%
6 | COc1ccc(-c2ccc(OC)c(OC)c2OC)cc1 | 46.1% | 86.7% | 13.8% | 43.8% | 51.5% | 3.01% (active) | 27.1% | -11% (active) | 22.9% | 18.3% | 34.4% | 21.7% | 58% | 7.71% (active) | -25% (active) | -20% (active) | -24% (active) | 19.3% | 15.3% | 29.2%
7 | CC1(C)N=C(N)N=C(N)N1c1ccc(CCCCc2ccc(S(=O)(=O)F)cc2)cc1 | 39.4% | 36.8% | 31.8% | 46.7% | 30% | 27.6% | 36.8% | 63.7% | 16.7% | 12.5% | 19.8% | 24.3% | 41.2% | 69.1% | 33.2% | 113% | 18.9% | 2.82% (active) | 12.6% | 17.1%
8 | Oc1ccc(O)c2c1C1(Cl)C(Cl)=C(Cl)C2(Cl)C1(Cl)Cl | 59.3% | 59% | 63.2% | 41.3% | 44.7% | 32.6% | 45.3% | 31.6% | 51.6% | 42.4% | 37.1% | 74% | 70.1% | 66.9% | 40.4% | 40.5% | -3.33% (active) | 38.9% | 28.4% | 34.6%
9 | Nc1ccc([N+](=O)[O-])c2c1Oc1ccccc1O2 | 94.3% | 87.4% | 93.1% | 97% | 107% | 106% | 87.8% | 82.8% | 90.2% | 101% | 81.7% | 92.9% | 88.1% | 88.9% | 88.3% | 99.4% | 106% | 101% | 99.7% | 99.8%
10 | CC(C)[C@]12O[C@H]1[C@@H]1O[C@]13[C@]1(O[C@H]1C[C@H]1C4=C(CC[C@@]13C)C(=O)OC4)[C@@H]2OC(=O)OC(C)(C)C | -28% (active) | 12.6% | 8.08% (active) | 21.8% | -2.29% (active) | -75.7% (active) | 8.8% (active) | -60.5% (active) | 15.5% | 19.8% | -51.4% (active) | 16.8% | 24.4% | 43.6% | 5.42% (active) | -2.52% (active) | -73.6% (active) | 18.5% | 4.76% (active) | 2.1% (active)
11 | O=S(=O)(Cl)c1ccccc1 (tested in a mixture with another compound) | 106% | 97.3% | 109% | 117% | 104% | 102% | 101% | 95.4% | 93.7% | 103% | 106% | 108% | 93.7% | 102% | 106% | 110% | 115% | 93.1% | 99.4% | 108%
12 | Cc1cc(CCl)c(C)cc1CCl | 55.4% | 83.3% | 1.11% (active) | 108% | 41.9% | 45.1% | 75.2% | 48.4% | 40.2% | 66.9% | 60.6% | 61.7% | 141% | 73.9% | 2.57% (active) | 62% | 76.5% | 7.03% (active) | 50.9% | -43.7% (active)
13 | OB([O][Hg][c]1ccccc1)[O][Hg][c]1ccccc1 | -56.2% (active) | 54.9% | -73.5% (active) | -69.8% (active) | -51.2% (active) | -80.9% (active) | -70.3% (active) | -56% (active) | -82.4% (active) | -60.4% (active) | -99.1% (active) | -97.1% (active) | -64% (active) | -62.7% (active) | -89.6% (active) | -18.2% (active) | -84% (active) | -39.4% (active) | -68.4% (active) | 14.7%
14 | O=[N+]([O-])c1ccc(F)c([N+](=O)[O-])c1F | 111% | 100% | 115% | 113% | 103% | – | 116% | 116% | 101% | 89.3% | 107% | 104% | 107% | 105% | 103% | 109% | 103% | 102% | – | 94.1%
15 | CCCCCCCCCCCCOc1ccc(C(=O)Oc2ccc(CSP3(=O)OCC4OC(n5cnc6c(N)ncnc65)C(F)C4OP(=O)(O)OCC4OC(n5ccc(=O)[nH]c5=O)C(F)C4O3)cc2)cc1 (stereo not drawn) | 101% | 85.5% | 103% | 108% | 107% | 86.2% | 101% | 107% | 109% | 100% | 118% | 109% | 115% | 110% | 98.2% | 102% | 106% | 93.4% | 83.2% | 106%
16 | C=CC(=O)NC(O)C(Cl)(Cl)Cl (stereo not drawn) | 105% | 112% | 106% | 115% | 104% | 98.2% | 97.1% | 100% | 102% | 102% | 101% | 108% | 107% | 98.2% | 105% | 106% | 105% | 105% | 101% | 106%
